According to the supplement of paper PMC6522484:
Structures can show the parent of a compound that is named as a salt. ± gives the standard deviation of the averaged measurements.

Experiments:
DLD1 [1] = test: cell viability (CellTiter-Glo) relative to plate median (fraction of plate median); higher = more viable cells; conditions: 10 µM, treatment time 24 h
Summary of the method: (§1)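 Each value averages two independent replicates in which the well signal was normalised to the plate median (webcellHTS2, additive, without log transformation). The signal was firefly luciferase or CellTiterGlo luminescence, read on parallel plates with a Tecan F500. The cells were colorectal cancer lines with stable lentiviral TCF/Wnt firefly luciferase reporters in 384-well plates, dosed 24 h after seeding with kinase inhibitor library compounds at a final 10 µM for 24 h.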

HCT116 [2] = test: as above; conditions: 10 µM; treatment time 24 h; reporter: TCF4/Wnt
Summary of the method: as §1

SW480 [3] = test: as above; conditions: 10 µM; treatment time 24 h; reporter: 7TFP
Summary of the method: as §1

DLD1 [4] = test: TCF/Wnt firefly luciferase reporter signal relative to plate median (fraction of plate median); higher = higher Wnt reporter signal; conditions: 10 µM, treatment time 24 h
Summary of the method: as §1

HCT116 [5] = test: as above; conditions: 10 µM; treatment time 24 h; reporter: TCF4/Wnt
Summary of the method: as §1

SW480 [6] = test: as above; conditions: 10 µM; treatment time 24 h; reporter: 7TFP
Summary of the method: as §1

| Compound | cell viability (DLD1 [1]; reporter: 7TFP) | cell viability (DLD1 [1]; reporter: TCF4/Wnt) | cell viability (HCT116 [2]) | cell viability (SW480 [3]) | TCF/Wnt firefly luciferase reporter signal (DLD1 [4]; reporter: 7TFP) | TCF/Wnt firefly luciferase reporter signal (DLD1 [4]; reporter: TCF4/Wnt) | TCF/Wnt firefly luciferase reporter signal (HCT116 [5]) | TCF/Wnt firefly luciferase reporter signal (SW480 [6]) |
| --- | --- | --- | --- | --- | --- | --- | --- | --- |
| CN(C)C1CCN(C(=O)c2ccc(NC(=O)Nc3ccc(-c4nc(N5CCOCC5)nc(N5CCOCC5)n4)cc3)cc2)CC1 | 1.1 ± 0.17 | 1.05 ± 0.081 | 0.649 ± 0.051 | 1.17 ± 0.05 | 0.947 ± 0.076 | 0.933 ± 0.073 | 0.611 ± 0.23 | 0.958 ± 0.1 |
| CC(=O)Nc1cccc(-n2c(=O)n(C3CC3)c(=O)c3c(Nc4ccc(I)cc4F)n(C)c(=O)c(C)c32)c1 | 1.33 ± 0.057 | 1.29 ± 0.13 | 0.9995 ± 0.00071 | 1.19 ± 0.042 | 1.09 ± 0.52 | 1.39 ± 0.54 | 1.32 ± 0.58 | 2.02 ± 0.042 |
| CNC(=O)c1ccccc1Sc1ccc2c(/C=C/c3ccccn3)n[nH]c2c1 [Axitinib] | 0.9855 ± 0.0021 | 1 ± 0.052 | 0.965 ± 0.0028 | 0.906 ± 0.051 | 1.7 ± 0.057 | 1.97 ± 0.33 | 1.53 ± 0.89 | 1.36 ± 0.92 |
| O=C(O)[C@]1(Cc2cccc(Nc3nccs3)n2)CC[C@@H](Oc2cccc(Cl)c2F)CC1 | 1.08 ± 0.092 | 1.02 ± 0.014 | 0.959 ± 0.057 | 1.14 ± 0.014 | 0.824 ± 0.061 | 0.857 ± 0.2 | 0.568 ± 0.44 | 0.742 ± 0.0071 |
| CNC(=O)CN1CCC(Oc2cc3c(Nc4cccc(Cl)c4F)ncnc3cc2OC)CC1 | 1 ± 0.081 | 1.01 ± 0.059 | 1.05 ± 0.028 | 0.893 ± 0.0042 | 0.943 ± 0.19 | 0.862 ± 0.35 | 0.656 ± 0.43 | 0.849 ± 0.07 |
| O=C1NC(=O)/C(=C/c2ccc3nccc(-c4ccncc4)c3c2)S1 | 0.973 ± 0.038 | 1.07 ± 0.071 | 0.597 ± 0.061 | 1.02 ± 0.13 | 0.312 ± 0.018 | 0.564 ± 0.29 | 0.417 ± 0.25 | 0.572 ± 0.07 |
| CS(=O)(=O)CCNCc1ccc(-c2ccc3ncnc(Nc4ccc(OCc5cccc(F)c5)c(Cl)c4)c3c2)o1 [Lapatinib Ditosylate (Tykerb)] | 1.06 ± 0.078 | 1.02 ± 0.03 | 0.972 ± 0.04 | 0.913 ± 0.035 | 1.27 ± 0.078 | 1.1 ± 0.042 | 1.25 ± 0.18 | 1.16 ± 0.057 |
| Cn1cc(C2=C(c3ccc(Cl)cc3Cl)C(=O)NC2=O)c2ccccc21 | 1.05 ± 0.18 | 0.952 ± 0.058 | 1.01 ± 0.088 | 0.993 ± 0.067 | 1.4 ± 0.057 | 1.35 ± 0.43 | 1.56 ± 0.61 | 1.35 ± 0.16 |
| CNC(=O)Nc1ccc(-c2nc(N3CC4CCC(C3)O4)c3cnn(C4CCC5(CC4)OCCO5)c3n2)cc1 | 0.902 ± 0.088 | 0.998 ± 0.045 | 0.805 ± 0.11 | 1.16 ± 0.028 | 0.356 ± 0.076 | 0.554 ± 0.12 | 0.617 ± 0.14 | 0.876 ± 0.1 |
| CN1CC[C@H](c2c(O)cc(O)c3c(=O)cc(-c4ccccc4Cl)oc23)[C@H](O)C1 [Flavopiridol hydrochloride] | 1.27 ± 0.2 | 1.24 ± 0.092 | 0.865 ± 0.29 | 1.36 ± 0.11 | 0.393 ± 0.14 | 0.227 ± 0.069 | 0.196 ± 0.047 | 0.869 ± 0.0099 |
| Cc1ccc([N+](=O)[O-])cc1S(=O)(=O)N(C)/N=C/c1cnc2ccc(Br)cn12 | 0.887 ± 0.097 | 1.07 ± 0.078 | 0.763 ± 0.23 | 1.13 ± 0.11 | 0.358 ± 0.074 | 0.239 ± 0.0014 | 0.155 ± 0.059 | 0.53 ± 0.24 |
